Several values for one entry are separate records, joined by “and”; a condition that tells them apart may be missing. Identical values can stand only once. Unmarked numbers belong to inactive results. Inconclusive results are not listed. Activity calls are given as the source filed them. Unless noted, the call rests on the fitted dose curve; in most records, active means well fitted curve in the direction sought with a large enough effect in the repeat runs; inconclusive means weak or mixed curves; inactive means no such curve, though single readings can be large; an effect the other way counts as inactive or inconclusive.

Test [1] can be described thus: qHTS assay to identify small molecule agonists of the constitutive androstane receptor (CAR) signaling pathway - cell viability counter screen (AID 1224836). Further: nearly all actives have a fitted effect of over 45% in size. Further: potency means the concentration at half of the fitted maximal effect. Put shortly:
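Counter screen multiplexed with the CAR reporter readout: HepG2 cells co-transfected with hCAR and the CYP2B6-2.2kb construct receive a 15-concentration compound series and 0.75 uM PK11195 (final), then CellTiter-Fluor fluorescence is read after 23 h.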
(In general: qHTS replaces the single test concentration by a dilution series.)

Test [2] in a line: qHTS assay to identify small molecule antagonists of the constitutive androstane receptor (CAR) signaling pathway - cell viability counter screen (AID 1224837). Further: nearly all actives have a fitted effect of over 45% in size. Further: potency means the concentration at half of the fitted maximal effect. Put shortly:
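In quantitative HTS format, compounds at 15 concentrations were applied to HepG2 cells double-transfected with hCAR and CYP2B6-2.2kb under 50 nM CITCO stimulation; live-cell protease activity was read after 23 hr via CellTiter-Fluor.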

Test [3] addresses Nuclear receptor subfamily 1 group I member 3 (Homo sapiens) (UniProt Q14994). In words: qHTS assay to identify small molecule antagonists of the constitutive androstane receptor (CAR) signaling pathway (AID 1224838). Further: nearly all actives have a fitted effect of over 40% in size. Further: potency means the concentration at half of the fitted maximal effect. The essentials: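 CITCO-stimulated (50 nM final) HepG2 cells stably transfected with hCAR and CYP2B6-2.2kb luciferase were exposed to compounds at 15 concentrations for 24 h at 37 C/5% CO2. A luciferase reagent was added and luminescence recorded after 30 min.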

The target is the same in test [4]. In words: qHTS assay to identify small molecule agonists of the constitutive androstane receptor (CAR) signaling pathway (AID 1224839). Further: nearly all actives have a fitted effect of over 15% in size. Further: potency means the concentration at half of the fitted maximal effect. The essentials:
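A 15-concentration quantitative screen uses HepG2 cells co-transfected stably with human CAR and CYP2B6-2.2kb reporter. Treatment lasts 24 h with 0.75 uM PK11195 final present; ONE-Glo luminescence is the signal.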

Test [5] can be described thus: qHTS assay to identify small molecule antagonists of the estrogen related receptor signaling pathway with the pleiotropic PPARgamma coactivator (PGC) from Tox21 10K library - cell viability counter screen (AID 1224840; active means well fitted cell-killing curve with a large enough effect in the repeat runs, not every such curve was filed as active; further: nearly all actives have a fitted effect of over 40% in size; further: potency means the concentration at half of the fitted maximal effect). Put shortly: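 Viability counter screen, PGC/ERR cells: 17.5 h compound exposure at 37 C, CellTiter-Fluor fluorescence endpoint.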
For test [6], the target named is Thyrotropin receptor (Homo sapiens) (UniProt P16473). In words: qHTS assay to identify small molecule agonists of the thyroid stimulating hormone receptor (TSHR) signaling pathway (AID 1224843; calls by dose curve; further: nearly all actives have a fitted effect of over 45% in size). Put shortly:
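A cell-based cAMP HTRF format was run in TSHR-transfected HEK293 cells, 800 per well. Treatment: 30 min, room temperature. Detection: 1 h with labelled cAMP and anti-cAMP cryptate. Concentration-response over 15 points, three replicates.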

Test [7] is described as follows: qHTS assay to identify small molecule agonists of the hypoxia (HIF-1) signaling pathway - cell viability counter screen (AID 1224844; calls by dose curve; further: nearly all actives have a fitted effect of over 50% in size). The essentials: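 Same wells as the HIF-1 reporter screen; ME-180 cells carrying HRE-bla, 17 hr treatment at 37C; CellTiter-Glo luminescence read after 30 min at room temperature.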
Test [8] is described as follows: qHTS assay to identify small molecule agonists of H2AX - cell viability counter screen (AID 1224847; calls by dose curve; further: nearly all actives have a fitted effect of over 30% in size; further: potency means the concentration at half of the fitted maximal effect). Put shortly:
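We seed wild-type CHO-K1 cells overnight, treat them for 3 hr at 37C with compounds in 15-concentration series, and quantify remaining viability by CellTiter-Glo luminescence.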

The nature of test [9]: qHTS assay to identify small molecule antagonists of the estrogen related receptor (ERR) signaling pathway from Tox21 library (AID 1224848). Further: nearly all actives have a fitted effect of over 50% in size. Further: potency means the concentration at half of the fitted maximal effect. Put shortly: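 ERR cell line, 2,000 cells/well. 6 h settle, then compound (DMSO) added; 18 h at 37 C; ONE-Glo luminescence after 30 min RT.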
Test [10] can be described thus: qHTS assay to identify small molecule agonists of the estrogen related receptor (ERR) signaling pathway from Tox21 library (AID 1224849; calls by dose curve; further: nearly all actives have a fitted effect of over 15% in size). Conditions: ERR reporter cell line, ONE-Glo luciferase, 18 h. The essentials: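 Reporter cells (ERR, NTP source) treated with Tox21 10K compounds 18 h, 37 C. Readout: ONE-Glo luminescence, 30 min RT.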
The nature of test [11]: qHTS RealTime-Glo MT Cell Viability Assay in HepG2 cells - 24 hour (AID 1224867). Further: nearly all actives have a fitted effect of over 50% in size. The essentials:
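Tox21 10K library screened in qHTS format on HepG2 cells carrying RealTime-Glo reagents. Compounds were added after a 5 h preincubation, and the luminescent signal from continuous culture was measured repeatedly during 40 h treatment.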

Test [12] is described as follows: qHTS RealTime-Glo MT Cell Viability Assay in HEK293 cells - 32 hour (AID 1224868). Further: top concentration of the series differs between compounds; nearly all actives have a fitted effect of over 50% in size. The essentials:
(§1)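 Luminescence generated by NanoLuc from substrate produced by living HEK293 cells served as the viability signal. Each value reflects the reading at its stated time point during continuous 40 h compound exposure at 37 C.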

The nature of test [13]: A CellTox Green Cytotoxicity Assay to monitor cytotoxicity in HEK293 cells - 0 hour (AID 1224869). Further: nearly all actives have a fitted effect of over 50% in size. Put shortly: (§2)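 Homogeneous no-lysis format: HEK293 cell suspension mixed with CellTox Green reagent, seeded, incubated 5 h at 37 C/5% CO2, then dosed by pintool with compound in DMSO.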
Test [14] can be described thus: qHTS RealTime-Glo MT Cell Viability Assay in HepG2 cells - 40 hour (AID 1224870). Further: nearly all actives have a fitted effect of over 50% in size. Put shortly:
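Real-time viability: cells seeded at 600 per well together with NanoLuc and cell-permeant prosubstrate, compounds added after 5 h incubation. Luminescence tracked at 0, 8, 16, 24, 32 and 40 h of exposure.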

Test [15] is described as follows: A CellTox Green Cytotoxicity Assay to monitor cytotoxicity in HEK293 cells - 40 hour (AID 1224871). Further: nearly all actives have a fitted effect of over 45% in size. The essentials: as §2
The nature of test [16]: qHTS RealTime-Glo MT Cell Viability Assay in HEK293 cells - 16 hour (AID 1224872). Put shortly:
as §1

Test [17] is described as follows: qHTS assay to identify small molecule agonists of H2AX (AID 1224845; active means well fitted activation curve with a large enough effect in the signal ratio in the repeat runs, not every such curve was filed as active; the % refers to the signal ratio; further: potency means the concentration at half of the fitted maximal effect). The essentials: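 Phospho-H2AX Ser139 measured by HTRF (ex 320 nm; em 665 and 620 nm) after 24 hr antibody incubation. Compounds, 15 concentrations, 0.76% DMSO, were applied to CHO-K1 cells for 3hr at 37C before lysis.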
Test [18] can be described thus: qHTS assay to identify small molecule agonists of the hypoxia (HIF-1) signaling pathway (AID 1224846; active means well fitted activation curve with a large enough effect in the signal ratio in the repeat runs, not every such curve was filed as active; the % refers to the signal ratio). The essentials:
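In ME-180 cells bearing an HRE-bla construct, 17 h treatment with DMSO-dissolved compounds at 37C was followed by CCF4-AM loading to quantify reporter induction.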

A short description of test [19]: qHTS assay to identify small molecule antagonists of the estrogen related receptor signaling pathway with the pleiotropic PPARgamma coactivator (PGC) from Tox21 10K library (AID 1224841; call rule not given here; further: potency means the concentration at half of the fitted maximal effect). Put shortly: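 In the PGC/ERR line, DMSO solutions of test chemicals are pin-delivered to 2,000 cells/well six hours after dispensing. Following eighteen hours' incubation, One-Glo reagent is added and luminescence recorded.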

Test [20] in a line: qHTS assay to identify small molecule agonists of the estrogen related receptor signaling pathway with the pleiotropic PPARgamma coactivator (PGC) from Tox21 10K library (AID 1224842). Further: nearly all actives have a fitted effect of over 15% in size. The essentials:
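Luminescence from One-Glo (30 min, room temperature) measured after PGC/ERR cells had 18 h at 37 C with pinned compound (23 nL in DMSO). Cells had been seeded at 2,000 per well and pre-incubated 6 h.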
On the % scale 0 is the no-effect control and ±100 the full control effect.

Chain of Nuclear receptor subfamily 1 group I member 3 (Homo sapiens) (Q14994 whole entry, looked up): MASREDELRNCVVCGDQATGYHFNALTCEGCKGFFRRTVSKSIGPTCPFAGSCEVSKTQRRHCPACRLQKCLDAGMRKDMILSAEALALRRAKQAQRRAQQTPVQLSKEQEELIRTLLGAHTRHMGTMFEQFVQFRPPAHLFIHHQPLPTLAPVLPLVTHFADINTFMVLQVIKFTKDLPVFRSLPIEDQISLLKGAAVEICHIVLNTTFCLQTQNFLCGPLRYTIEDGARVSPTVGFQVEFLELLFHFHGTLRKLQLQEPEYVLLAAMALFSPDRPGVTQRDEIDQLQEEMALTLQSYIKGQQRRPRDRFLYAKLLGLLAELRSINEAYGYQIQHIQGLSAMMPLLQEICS
Chain of Thyrotropin receptor (Homo sapiens) (P16473 whole entry, looked up): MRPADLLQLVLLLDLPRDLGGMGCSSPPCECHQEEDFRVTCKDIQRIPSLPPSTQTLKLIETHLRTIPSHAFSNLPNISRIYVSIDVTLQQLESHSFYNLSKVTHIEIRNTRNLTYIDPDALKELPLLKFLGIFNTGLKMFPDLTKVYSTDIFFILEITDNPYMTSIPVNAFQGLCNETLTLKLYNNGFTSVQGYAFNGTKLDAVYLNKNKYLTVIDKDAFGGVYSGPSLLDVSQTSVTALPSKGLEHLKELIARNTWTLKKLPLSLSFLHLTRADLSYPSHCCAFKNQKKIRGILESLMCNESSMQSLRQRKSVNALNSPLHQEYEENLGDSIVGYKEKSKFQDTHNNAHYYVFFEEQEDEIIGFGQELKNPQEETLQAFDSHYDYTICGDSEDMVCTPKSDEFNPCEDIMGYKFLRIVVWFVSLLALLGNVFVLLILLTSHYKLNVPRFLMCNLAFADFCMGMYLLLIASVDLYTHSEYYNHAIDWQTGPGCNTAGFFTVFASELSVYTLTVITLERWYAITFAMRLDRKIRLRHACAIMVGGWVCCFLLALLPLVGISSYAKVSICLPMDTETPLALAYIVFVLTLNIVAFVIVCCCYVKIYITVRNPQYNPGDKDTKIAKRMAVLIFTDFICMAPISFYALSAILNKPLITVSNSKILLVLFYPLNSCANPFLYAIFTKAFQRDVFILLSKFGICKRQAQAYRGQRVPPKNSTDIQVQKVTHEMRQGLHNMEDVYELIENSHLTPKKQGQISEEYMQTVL

On to `CCn1c2ccccc2c2cc(N)ccc21`, for which the Potency entry in [1], in test [2], in test [3], in test [5], in [6] and in test [7] was “inactive” throughout. Moreover, the Potency entry in [8], in test [11], in [12], in test [13], in [14] and in [15] was “inactive” throughout. Moreover, in [16], the Potency result is “inactive”. Further, the Potency in test [4] was 10.8 µM (active) and 15.4 µM (active) and 30.6 µM (active); in test [9] it was 34 µM (active). In [10] (at 92.4 µM (top of the series)), the activity change, positive = activation was -48% and -30.3% and -32.3%.
Take `O=C(Cl)c1cccc(C(=O)Cl)c1`: the Potency result in test [1], in test [2], in test [3], in test [4], in test [5] and in test [6] was “inactive” throughout. Besides, the Potency entry in [7], in test [17], in [18], in test [8], in test [11] and in [12] was “inactive” throughout. The Potency entry in test [13], in test [14], in test [15] and in test [16] was “inactive” in each case.
In the case of `CC(=O)CC(=O)Nc1ccc2[nH]c(=O)[nH]c2c1`, the Potency entry in test [1], in test [2], in test [3], in test [4], in test [5] and in [19] was “inactive” throughout. Also, the Potency result in test [20], in test [6], in test [17], in test [18], in test [8] and in [9] was “inactive” throughout. Besides, the Potency entry in test [11], in test [12], in [13], in [14], in test [15] and in test [16] was “inactive” throughout. In [10] (at 92.4 µM (top of the series)), the activity change, positive = activation was 4.73%.
`C=CC(=O)OCCCCCCCC`: the Potency entry in test [1], in [2], in test [3], in test [4], in test [5] and in test [20] was “inactive” each time. Further, the Potency result in test [6], in [7], in [17], in test [18], in test [9] and in test [11] was “inactive” throughout. Also, the Potency result in [12], in [13], in [14], in test [15] and in test [16] was “inactive” each time. Also, in [19], the Potency is 13.7 µM (active). In test [10] (at 92.4 µM (top of the series)), the activity change, positive = activation is 2.1%.
As for `Cc1ccc(S(=O)(=O)Oc2ccc(N=Nc3ccc(-c4ccc(N=Nc5c(O)ccc6cc(S(=O)(=O)O)cc(S(=O)(=O)O)c56)c(C)c4)cc3C)cc2)cc1`, the Potency was 27.4 µM (active) and 20 µM (active) in test [1]; 27.4 µM (active) and 31.6 µM (active) in test [2]; 19.4 µM (active) and 20 µM (active) in test [5]; 17.3 µM (active) in [19]; 45.2 µM (active) and 29.3 µM (active) in test [8]; 27.4 µM (active) in test [9]. Also, the Potency result in test [3], in [4], in test [7], in [17], in [12] and in test [13] was “inactive” in each case. The Potency result in test [15] and in test [16] was “inactive” in each case. Also, the activity change, positive = activation in [10] (at 42.5 µM (top of the series)) is -13.6%; in test [10] (at 92.4 µM (top of the series)) it was -34.2%.
As for `BrC1CCC(Br)C(Br)CCC(Br)C(Br)CCC1Br` (configuration not stated), the Potency result in test [1], in [2], in [4], in test [20], in [7] and in [12] was “inactive” each time. The Potency result in test [13], in test [14], in [15] and in test [16] was “inactive” each time. Moreover, the Potency in test [3] is 21.6 µM (active) and 25.9 µM (active); in [19], 30.5 µM (active); in [17] it was 89.4 µM (active); in test [8], 79.7 µM (active) and 95.6 µM (active); in [9], 27.2 µM (active) and 58 µM (active). The activity change, positive = activation in [10] (at 92.4 µM (top of the series)) was -60.1% and -54.5%.

The values are drawn from PubChem BioAssay (Tox21).
